Source: PubChem (National Center for Advancing Translational Sciences (NCATS))
VACV mCherry inh: vaccinia inhibition (mCherry reporter); Vaccinia virus mCherry reporter infection, fluorescence; Potency, µM (highest dose often 36.5 µM), for inactives: at the top dose activity change, negative = inhibition, actives largely listed as inhibitors; actives 0.63% (n = 310,000); calls by dose curve; tested in A549 cells; further: nearly all actives have a fitted effect of over 35% in size
Marburg entry inh: inhibitors of Marburg virus binding or cell entry; Marburg virus pseudotyped entry inhibition, cell reporter; Potency, µM (series often up to 37.8 µM), inactives show at the top dose activity change, negative = inhibition, most hits filed as inhibitors; actives 1.8% (n = 300,000); calls by dose curve; tested in HEK293 cells
FMDV inh: blocks foot and mouth disease virus. FMDV antiviral cell-based qHTS. Potency, µM (series often up to 57.9 µM), inactives show at the top dose activity change, negative = inhibition, hits mostly inhibitors. actives 1.2% (n = 410,000); calls by dose curve; tested in HEK293T cells; further: read-out not given here; nearly all actives have a fitted effect of over 45% in size
Vaccinia Venus: vaccinia inhibition (Venus reporter); Vaccinia virus Venus reporter expression, fluorescence; Potency, µM (doses to about 36.5 µM), for the others: top-dose activity change, negative = inhibition, usual class: inhibitors; actives 0.46% (n = 330,000); calls by dose curve; tested in A549 cells; further: nearly all actives have a fitted effect of over 30% in size
Sm TGR inh: blocks Schistosoma mansoni thioredoxin glutathione reductase. Q962Y6. purified TGR, DTNB reduction, TNB absorbance 405 nm. Potency, µM (highest dose often 114 µM), without a hit: at the highest dose activity change, negative = inhibition, actives largely listed as inhibitors. actives 3% (n = 360,000); active means well fitted inhibition curve with a large enough effect; inconclusive means small, poorly fitted or top-dose-only effect; inactive means no such curve, though single readings can be large or run the other way; further: nearly all actives have a fitted effect of over 60% in size
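Kinetic colorimetric format: TGR-catalysed, NADPH-driven DTNB reduction monitored via TNB absorbance. Enzyme dispensed at 20 nM; compound exposure 15 min at room temperature before reaction start.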
Lassa entry inh: Lassa virus entry inhibition; Lassa virus pseudotype entry inhibition, cell reporter; Potency, µM (top dose mostly 37.9 µM), without a hit: top-dose activity change, negative = inhibition, actives largely listed as inhibitors; actives 1.2% (n = 300,000); AID 540256; calls by dose curve; tested in HEK293 cells; further: nearly all actives have a fitted effect of over 50% in size
* = called active by the depositor; i = inactive; ? = inconclusive; · = not tested or not shown; [ ] = another dose, or the depositor's remark. Sampled rows, rich in hits. Any-hit rate of the full collection: about 5.4%. On the % scale 0 is the no-effect control and ±100 the full control effect; potency means the concentration at half of the fitted maximal effect.

SMILES | VACV mCherry inh | Marburg entry inh | FMDV inh | Vaccinia Venus | Sm TGR inh | Lassa entry inh
COc1ccc(CN(C)S(=O)(=O)c2nnc(NC(=O)C(C)C)s2)cc1OC | -3% | · | ? | -20% | ? | -1%[46.1 µM]
CCOc1ccc(CCNC(=O)c2ccc3c(c2)N(Cc2cccc(Cl)c2)C(=O)c2ccccc2S3(=O)=O)cc1OCC | -10% | · | -8% | -6% | 2% | -18%[46.1 µM]
Cc1cccc2[nH]c3c(N4CC=C(c5ccc(F)cc5)CC4)ncnc3c12 | ? | 11µM* | 40µM* | ? | 11% | ?
CCOCCCNC(=O)/C(C#N)=C/c1ccc([N+](=O)[O-])o1 | 34% | ? | 32µM* | 51% | 8.9µM* | ?
CCc1ccc(CN(Cc2ccco2)c2cnc(S(C)(=O)=O)nc2C(=O)Nc2cccc(C)c2)cc1 | -17% | -28%[46.1 µM] | -20% | -13% | -2% | -7%[46.1 µM]
CCn1c(S[C@@H](C)C(=O)O)nc2sc3c(c2c1=O)CCC3 | · | 10%[46.1 µM] | · | · | · | ·
CCOc1ccc(C(C)=O)cc1COC(=O)c1ccccc1C(=O)N(C)Cc1ccccc1 | i | ? | -17% | -15% | 20µM* | -1%
O=C(NNC1=NS(=O)(=O)c2ccccc21)c1ccc([N+](=O)[O-])cc1 | -3% | ? | -22% | -3% | -22% | 7.9µM*
CCOc1ccc(NC(=O)C(=O)c2cc(C)n(-c3cc(C)cc(C)c3)c2C)cc1 | -14% | -15%[46.1 µM] | -26% | 3% | 1% | 13%[46.1 µM]
CN(C)c1ccc(/C=C/c2ccc3ccccc3n2)cc1 | 12% | · | 6.3µM* | -5% | ? | ·
CCOc1ccc2nc(N3CCCC3C(=O)N3CCC(c4nc5ccccc5o4)CC3)nc(C)c2c1 (stereo unspecified) | -14% | · | -6% | -10% | · | ·
COc1cc(OC)c(OC)cc1CN1CCc2nc(N3CCN(c4ncccn4)CC3)ncc2C1 | -28% | · | ? | -30% | 22µM* | -8%[46.1 µM]
CN(C)CCCNC(=O)CC(c1ccc(F)cc1)c1ccco1 (stereo unspecified) | · | -9% | -22% | -7% | -13% | 12%
O=C(Nc1ccc(NC(=O)c2ccccc2F)cn1)c1ccco1 | -13% | 4µM* | -43% | -12% | 11% | ?
Cc1ccc(S(=O)(=O)c2nc(-c3ccco3)oc2SCC(N)=O)cc1 | 0% | 2%[46.1 µM] | 13% | 3% | 40µM* | 18%[46.1 µM]
CCc1nc2cc(C(=O)N3CCC[C@H]3C(=O)OC)cc(NC(=O)c3ccccc3OC)c2n1C | i | · | -1% | -26% | · | ·
COc1ccc(CCNCc2ccc(OCc3ccc(Cl)nc3)c(OC)c2)cc1OC | · | 13µM* | 0% | -12% | -4% | 2%
O=C(COC(=O)c1cnc(Cl)c(Cl)c1)c1ccc(F)cc1 | · | · | 0% | · | · | ·
CN(C(=O)c1ccc(NC(=O)Cc2ccc(NC(=O)C3CCCN(C(=O)CCc4ccccc4)C3)cc2)cc1)C1CCCC1 (stereo unspecified) | 10µM* | · | ? | ? | · | ·
CCCCN1CC(c2nc3ccccc3n2CCCCOc2cccc(C)c2C)CC1=O (stereo unspecified) | -12% | -1%[46.1 µM] | -1% | -7% | -3% | 14%[46.1 µM]
CCOC(=O)C1(CCOc2ccccc2)CCN(Cc2cccn2-c2ncccn2)CC1 | i | 8.9µM* | -3% | -11% | -2% | ?
COc1nc2ccccc2nc1N1CCN(C)CC1 | · | · | 0% | · | -4% | ·
Cc1ccc2c(C(=O)CN3CCCCC3)c(C)[nH]c2c1 | · | · | 1% | · | 20µM* | ·
COc1ccc(/C=N/OCC(=O)NCC(C)C)c(OC)c1 | -13% | 12%[46.1 µM] | -17% | -19% | 8% | -14%[46.1 µM]
CCOC(=O)Nc1ccc2c(c1)N(C(=O)CN1CCN(C)CC1)c1ccccc1CC2 | · | · | -4% | · | -1% | ·
SMILES | VACV mCherry inh | Marburg entry inh | FMDV inh | Vaccinia Venus | Sm TGR inh | Lassa entry inh
COCC=CC1=CC2=CC(=O)C(C)(OC(=O)c3cnc4ccccc4n3)C(=O)C2=CN1Cc1ccccc1 (stereo unspecified) | · | 19%[14.2 µM] | · | · | · | ·
Cc1nn(-c2ccccc2)c(C)c1/C=N/NC(=O)c1cc(-c2cccs2)[nH]n1 | · | ? | ? | · | -10% | ?
O=C(C[n+]1cc(Br)cc(Br)c1)c1cccc([N+](=O)[O-])c1 | -16% | -1%[46.1 µM] | 0% | -9% | 10µM* | -9%
COc1ccc2c(c1)CCc1cnc(-n3ncc(C(=O)NC4CCOC4)c3C3CC3)nc1-2 (stereo unspecified) | -19% | · | -5% | -17% | · | ·
Cc1cc(Nc2nc3ccccc3[nH]c2=O)n(-c2ccccc2)n1 | 7.1µM* | ? | -5% | 8.9µM* | 4% | ?
Cc1nc(N2CCN(c3ccccn3)CC2)c2c(C)c(C(=O)Nc3ccc(Br)cc3C)sc2n1 | · | · | -12% | · | 8% | ·
Cc1ccc2cccc(NC(=S)NC(=O)c3ccccc3)c2n1 | · | 9% | -19% | · | -15% | -4%
CCN(C(=O)Cn1cnc2onc(-c3ccc(F)cc3)c2c1=O)c1cc(C)ccc1C | -8% | · | -15% | -10% | 7% | 24%[46.1 µM]
COCC(=O)Nc1cc(C(=O)N2CC3(C)CC2CC(C)(C)C3)c2c(c1)nc(-c1ccncc1)n2C (stereo unspecified) | -13% | · | 0% | -6% | · | ·
COC(=O)c1ccccc1NC(=O)c1nc(S(=O)(=O)Cc2cccc(C)c2)ncc1Cl | -25% | 2%[46.1 µM] | ? | ? | ? | 0%[46.1 µM]
COc1cc2c(cc1OC)C1O[C@](CCCCN3C(=O)c4ccccc4C3=O)(C2)OC2=C1C(=O)c1ccccc1C2=O | · | · | · | · | 4µM* | ·
Cn1c(Cc2ccc3c(c2)OCO3)nnc1SCC(=O)N1CCc2ccccc2C1 | · | 8% | 10% | · | 45µM* | -11%
N#Cc1c(NC(=O)CSc2ncn[nH]2)sc2c1CCCCC2 | ? | 0.46µM* | 8.9µM* | ? | -2% | -82%[14.3 µM]
COc1cc(-c2cc(C)c3c(OC)ccc(OC)c3n2)cc2c1OCCN(C(=O)Cn1nc(C)cc1C)C2 | -20% | · | 0% | -4% | · | ·
COc1cc2c(cc1OC)C(c1ccccc1)N(C(=O)CCl)CC2 (stereo unspecified) | -9% | ? | 7.1µM* | 4% | 4µM* | ?
CCNc1ccc(Br)cc(C(=O)/C=C/c2ccc(Cl)cc2)c1=O | ? | ? | ? | -21% | 10µM* | -5%
COc1ccc(NC(=O)c2ccc(CN3CCN(c4ccccc4)CC3)cc2)cc1 | · | ? | ? | -21% | -2% | ?
CC(C)CCn1c(=O)c2ccccc2n2c(CCl)nnc12 | -10% | ? | 32µM* | -18% | 3.2µM* | ?
O=C1OC(NC(=O)c2ccccc2)C(n2cc(CO)nn2)=C1Cl (stereo unspecified) | -11% | ? | ? | -16% | 0.79µM* | 0%
C=CCNc1nc(NCCCN2CCCC2=O)c2sc(-c3ccccc3)cc2n1 | ? | · | -9% | ? | · | ·
COc1ccc(O)c(/C=N/Nc2nc(Nc3ccccc3)nc(-n3nc(C)cc3C)n2)c1 | · | ? | -19% | 10µM* | 1% | 13µM*
